Results: article PMC5540273 (PLoS ONE, 2017)

What was measured:
Settings in all cases: concentration: 1 μM, replicates: in singlicate; n = 1
NDR1 = tested on: T1, NDR1
T1 construct: gene STK38

NDR2 = tested on: NDR2
NEK10 = tested on: NEK10
NEK11 = tested on: NEK11
NEK1 = tested on: NEK1
NEK2 = tested on: NEK2
NEK3 = tested on: NEK3
NEK4 = tested on: NEK4
NEK5 = tested on: NEK5
NEK6 = tested on: NEK6
NEK7 = tested on: NEK7
NEK9 = tested on: NEK9
NIK = tested on: T2, NIK
T2 construct: gene MAP3K14

NIM1 = tested on: T3, NIM1
T3 construct: gene MGC42105

NLK = tested on: NLK
OSR1 = tested on: T4, OSR1
T4 construct: gene OXSR1

PAK1 = tested on: PAK1
PAK2 = tested on: PAK2
PAK3 = tested on: PAK3
PAK4 = tested on: PAK4
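Note: KINOMEscan kinase panel screen.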

Row | Structure (SMILES) | %Inh (NDR1) | %Inh (NDR2) | %Inh (NEK10) | %Inh (NEK11) | %Inh (NEK1) | %Inh (NEK2) | %Inh (NEK3) | %Inh (NEK4) | %Inh (NEK5) | %Inh (NEK6) | %Inh (NEK7) | %Inh (NEK9) | %Inh (NIK) | %Inh (NIM1) | %Inh (NLK) | %Inh (OSR1) | %Inh (PAK1) | %Inh (PAK2) | %Inh (PAK3) | %Inh (PAK4)
1 | NC(=O)c1nnc2ccccc2c1N | 20% | 0% | 85% | 0% | 0% | 16% | 31% | 4% | 3% | 10% | 0% | 0% | 69% | 14% | 2% | 31% | 0% | 7% | 5% | 0%
2 | Nc1nc(-c2nccs2)c(-c2ccnc3ccccc23)s1 [GW693542] | 17% | 30% | 19% | 12% | 0% | 0% | 4% | 0% | 3% | 0% | 0% | 12% | 0% | 5% | 38% | 6% | 0% | 1% | 9% | 0%
3 | Cc1cc(N2Cc3ccccc3C2)nc(Nc2ccc(S(=O)(=O)N3CCOCC3)cc2)n1.Cl [GSK1669917] | 20% | 0% | 0% | 0% | 0% | 0% | 0% | 9% | 23% | 0% | 0% | 0% | 0% | 6% | 7% | 0% | 8% | 3% | 0% | 0%
4 | COc1cc2ncn(-c3cc(OCC4CCCO4)c(C(N)=O)s3)c2cc1OC (stereo not shown) [GSK204607] | 12% | 10% | 0% | 0% | 11% | 28% | 5% | 0% | 10% | 0% | 0% | 0% | 19% | 23% | 15% | 0% | 0% | 0% | 9% | 0%
5 | Cc1nnc(-c2ccc3occ(-c4ccc(S(C)=O)cc4)c3c2)[nH]1 (stereo not shown) | 1% | 0% | 0% | 0% | 0% | 11% | 11% | 0% | 1% | 8% | 22% | 25% | 0% | 0% | 17% | 6% | 28% | 36% | 17% | 8%
6 | Cc1c(O)cccc1Nc1ccnc2ccc(C(F)(F)F)cc12.Cl [GW466413] | 0% | 0% | 16% | 0% | 0% | 0% | 0% | 0% | 0% | 0% | 0% | 0% | 22% | 17% | 0% | 0% | 0% | 0% | 1% | 0%
7 | Cc1ccc(NC(=O)Nc2cc(C(C)(C)C)nn2-c2ccccc2)cc1 [GSK1014915] | 0% | 0% | 19% | 0% | 0% | 12% | 8% | 10% | 0% | 0% | 6% | 0% | 35% | 3% | 14% | 0% | 0% | 2% | 76% | 0%
8 | Cc1ccc(-c2cc(-c3c[nH]nc3-c3ccccn3)ccn2)cc1 [GW684088] | 20% | 47% | 0% | 30% | 0% | 0% | 8% | 0% | 11% | 0% | 0% | 0% | 47% | 17% | 22% | 5% | 14% | 18% | 0% | 19%
9 | COc1ccccc1CNC(=O)c1cc(C(=O)c2ccccc2C)c[nH]1 [GSK364507] | 0% | 0% | 6% | 0% | 0% | 0% | 8% | 14% | 13% | 17% | 6% | 15% | 12% | 16% | 40% | 8% | 6% | 1% | 0% | 0%
10 | Cc1cccc(-c2nc(Nc3ccc4[nH]ncc4c3)c3ccccc3n2)n1 [GW857175] | 26% | 5% | 54% | 7% | 0% | 4% | 18% | 27% | 8% | 3% | 5% | 0% | 11% | 30% | 1% | 25% | 0% | 2% | 0% | 6%
11 | COc1ccc(C2=C(Nc3cccc(C(=O)O)c3)C(=O)NC2=O)cc1 [SB-390765] | 2% | 13% | 2% | 30% | 0% | 10% | 31% | 23% | 0% | 13% | 28% | 2% | 10% | 45% | 1% | 22% | 0% | 27% | 0% | 0%
12 | O=C(Nc1ccccc1)Nc1cccc(Oc2ccc3nccn3n2)c1 | 4% | 0% | 0% | 0% | 0% | 0% | 8% | 0% | 0% | 0% | 0% | 36% | 7% | 19% | 22% | 0% | 0% | 0% | 0% | 0%
13 | CCn1c(-c2cccnc2O)nc2cnccc21 [SB-736715] | 0% | 0% | 0% | 0% | 0% | 0% | 21% | 0% | 0% | 0% | 0% | 0% | 27% | 0% | 0% | 0% | 0% | 0% | 0% | 32%
14 | Cc1ccc(NC(=O)Nc2cccc(Cl)c2)cc1-c1ccc(C(=O)Nc2ccncc2)cc1 [GSK1398468] | 25% | 0% | 3% | 0% | 0% | 2% | 16% | 0% | 20% | 0% | 0% | 0% | 2% | 11% | 38% | 12% | 19% | 0% | 0% | 0%
15 | CC(C)(C)c1ccc(C(=O)Nc2cn3cc(Cl)ccc3n2)cc1 | 99.7% | 0% | 4% | 0% | 0% | 0% | 21% | 0% | 0% | 0% | 0% | 0% | 0% | 0% | 0% | 0% | 0% | 14% | 0% | 0%
16 | O=C1NC(=O)C(N2CCc3ccccc32)=C1c1ccccc1Cl [SB-373598] | 12% | 0% | 18% | 0% | 0% | 1% | 7% | 15% | 9% | 0% | 0% | 13% | 0% | 16% | 2% | 63% | 10% | 10% | 100% | 0%
17 | COc1cccc(-c2cc(-c3c[nH]nc3-c3ccccn3)ccn2)c1 [GW680338] | 16% | 19% | 4% | 0% | 0% | 0% | 5% | 13% | 14% | 0% | 0% | 1% | 19% | 21% | 6% | 0% | 0% | 0% | 9% | 9%
18 | CN1C(=O)C(Nc2ccc(Cl)c(C(=O)O)c2)=C(c2ccc(Cl)cc2)C1=O [SB-404290] | 0% | 1% | 0% | 30% | 0% | 5% | 0% | 21% | 0% | 0% | 15% | 10% | 0% | 9% | 17% | 13% | 0% | 18% | 22% | 0%
19 | Cn1ccc2ncnc(Oc3cccc(C(=O)Nc4ccccc4)c3)c21 | 14% | 0% | 0% | 0% | 0% | 0% | 0% | 0% | 0% | 17% | 0% | 0% | 0% | 0% | 4% | 0% | 0% | 0% | 9% | 21%
20 | CCn1c(-c2ccccn2)nc2cnccc21 [SB-736398] | 6% | 0% | 26% | 39% | 100% | 0% | 12% | 10% | 0% | 0% | 0% | 0% | 24% | 34% | 0% | 0% | 22% | 24% | 31% | 0%
